Source: PubChem BioAssay (Tox21)
Records with an inconclusive call do not appear. The source made the active and inactive calls. Unless noted, calls come from the whole dose curve.

Columns and labels:
[1] = qHTS assay to identify small molecule agonists of the peroxisome proliferator-activated receptor delta (PPARd) signaling pathway - cell viability counter screen (AID 743211; active = well fitted curve in the direction sought with a large enough effect in the repeat runs; an effect the other way counts as inactive or inconclusive; note: % is set by controls: 0 for no effect and ±100 for the full control effect; nearly all actives have a fitted effect of over 55% in size)
Outline: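 In the same wells used for beta-lactamase reporter measurement, cytotoxicity is scored by CellTiter-Glo. HEK293H PPARd-bla cells receive compound for 17 h at 37C following a 5 h settling period.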

[2] = target: Peroxisome proliferator-activated receptor delta (Homo sapiens) (UniProt Q03181); assay: qHTS assay to identify small molecule agonists of the peroxisome proliferator-activated receptor delta (PPARd) signaling pathway (AID 743212); note: % is set by controls: 0 for no effect and ±100 for the full control effect
Peroxisome proliferator-activated receptor delta (Homo sapiens), sequence (Q03181 whole entry, looked up): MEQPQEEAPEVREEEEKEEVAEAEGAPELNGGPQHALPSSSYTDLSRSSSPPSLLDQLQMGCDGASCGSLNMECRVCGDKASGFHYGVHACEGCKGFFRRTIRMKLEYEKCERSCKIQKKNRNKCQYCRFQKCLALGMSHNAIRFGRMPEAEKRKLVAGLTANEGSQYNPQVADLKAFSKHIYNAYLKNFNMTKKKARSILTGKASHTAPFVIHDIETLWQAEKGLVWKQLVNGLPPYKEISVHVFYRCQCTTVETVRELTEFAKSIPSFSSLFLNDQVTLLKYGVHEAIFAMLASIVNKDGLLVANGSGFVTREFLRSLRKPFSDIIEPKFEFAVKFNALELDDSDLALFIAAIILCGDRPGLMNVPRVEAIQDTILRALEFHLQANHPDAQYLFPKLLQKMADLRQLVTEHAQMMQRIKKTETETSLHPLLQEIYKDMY
Outline: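 Read-out: beta-lactamase FRET fluorescence after 2 h room-temperature incubation with LiveBLAzer B/G substrate. Cells were HEK293H carrying a UAS-bla reporter for PPARd, treated at 37 C with DMSO-dissolved compounds.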

[3] = qHTS assay to identify small molecule antagonists of the peroxisome proliferator-activated receptor delta (PPARd) signaling pathway - cell viability counter screen (AID 743213; active = well fitted curve in the direction sought with a large enough effect in the repeat runs; an effect the other way counts as inactive or inconclusive; note: % is set by controls: 0 for no effect and ±100 for the full control effect; nearly all actives have a fitted effect of over 50% in size)
Outline: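 Luminescence from CellTiter-Glo, added after the bla read and incubated 30 min at room temperature, gives viability of HEK293H PPARd-bla cells exposed to compounds for 17 h at 37 C with 300 nM L165041.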

[4] = target: Peroxisome proliferator-activated receptor delta (Homo sapiens) (UniProt Q03181); assay: qHTS assay to identify small molecule antagonists of the peroxisome proliferator-activated receptor delta (PPARd) signaling pathway (AID 743215; active = well fitted inhibition curve with a large enough effect in the signal ratio in the repeat runs, not every such curve was filed as active; the % refers to the signal ratio;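 note: cells stimulated with agonist L165041 at 300 nM final during compound exposure; series mostly up to about 62 µM; % is set by controls: 0 for no effect and ±100 for the full control effect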)
Outline: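 Plated HEK293H PPARd-bla cells rested 5 h at 37 C and 5% CO2. Compound, then agonist L165041 at 300 nM final, was added; 17 h at 37 C followed. Substrate loading, 2 h room temperature, fluorescence measured.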

[5] = qHTS assay to identify small molecule agonists of the farnesoid-X-receptor (FXR) signaling pathway - cell viability counter screen (AID 743218; active = well fitted curve in the direction sought with a large enough effect in the repeat runs; an effect the other way counts as inactive or inconclusive; note: % is set by controls: 0 for no effect and ±100 for the full control effect; nearly all actives have a fitted effect of over 45% in size)
Outline: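 Viability of FXR-bla HEK 293T cells is measured by ATP-based CellTiter-Glo luminescence following 16 h compound treatment at 37 C and a prior 2 h room-temperature beta-lactamase substrate step.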

[6] = qHTS assay to identify small molecule agonists of the vitamin D receptor (VDR) signaling pathway - cell viability counter screen (AID 743224; active = well fitted curve in the direction sought with a large enough effect in the repeat runs; an effect the other way counts as inactive or inconclusive; note: series mostly up to about 63 µM; % is set by controls: 0 for no effect and ±100 for the full control effect; nearly all actives have a fitted effect of over 50% in size)
Outline: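 Compounds were pin-transferred onto VDR-bla cells plated 4 h earlier; following 16 h incubation at 37C, cell viability was quantified by CellTiter-Glo luminescence after 30 min at room temperature.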

[7] = qHTS assay to identify small molecule antagonists of the vitamin D receptor (VDR) signaling pathway - cell viability counter screen (AID 743225; active = well fitted curve in the direction sought with a large enough effect in the repeat runs; an effect the other way counts as inactive or inconclusive; note: % is set by controls: 0 for no effect and ±100 for the full control effect; nearly all actives have a fitted effect of over 50% in size)
Outline: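 Compounds were pinned onto VDR-bla HEK 293T cells together with 1-alpha,25-dihydroxyvitamin D3 at 3 nM final. After 16 h at 37C and 5% CO2 plus the reporter readout, cell viability was measured by CellTiter-Glo luminescence (30 min, room temperature).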

[8] = qHTS assay to identify small molecule agonists of the NFkB signaling pathway - cell viability counter screen (AID 1159515); note: series mostly up to about 61 µM; % is set by controls: 0 for no effect and ±100 for the full control effect; nearly all actives have a fitted effect of over 55% in size
Outline: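 Parallel cytotoxicity counter screen in ME-180 cells carrying an NFkB-response-element beta-lactamase reporter, 2,000 cells/well. Compound exposure lasted 5 hr at 37 C, 5% CO2. Cell viability was quantified by CellTiter-Glo luminescence.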

[9] = qHTS assay to identify small molecule agonists of the endoplasmic reticulum stress response signaling pathway (AID 1159516; active = well fitted activation curve with a large enough effect in the signal ratio in the repeat runs, not every such curve was filed as active; the % refers to the signal ratio; note: % is set by controls: 0 for no effect and ±100 for the full control effect)
Outline: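 Using a HeLa line with an ESRE-driven beta-lactamase gene, agonist activity was measured by FRET substrate fluorescence (460 and 530 nm emission) after cells were treated with compounds for 5 hr at 37 C and 5% CO2.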

[10] = qHTS assay to identify small molecule agonists of the endoplasmic reticulum stress response signaling pathway - cell viability counter screen (AID 1159517);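 note: HeLa cells carrying an ER stress response element beta-lactamase reporter; series mostly up to about 61 µM; % is set by controls: 0 for no effect and ±100 for the full control effect; nearly all actives have a fitted effect of over 50% in size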
Outline: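 Steps: seed 1,500 ESRE-bla HeLa cells per well; incubate overnight at 37 C, 5% CO2; add compounds in DMSO for 5 hr; run FRET substrate 2 hr RT; add CellTiter-Glo, wait 30 min, read luminescence.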

[11] = qHTS assay to identify small molecule antagonists of the retinoid-related orphan receptor gamma (ROR-gamma) signaling pathway - cell viability counter screen (AID 1159520; active = well fitted curve in the direction sought with a large enough effect in the repeat runs; an effect the other way counts as inactive or inconclusive)
Outline: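 Tet-on ROR gamma CHO cells were given compounds for 2 hr, then doxycycline hyclate at 1 uM final, and incubated 16 hr at 37 C. Viability was measured as ATP content by CellTiter-Glo luminescence.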

[12] = target: Nuclear receptor ROR-gamma (Homo sapiens) (UniProt P51449); assay: qHTS assay to identify small molecule antagonists of the retinoid-related orphan receptor gamma (ROR-gamma) signaling pathway (AID 1159521; active = well fitted curve in the direction sought with a large enough effect in the repeat runs; an effect the other way counts as inactive or inconclusive)
Outline: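 Test compounds were applied to Tet-on RORγ CHO cells 2 h ahead of doxycycline hyclate (1 uM final). Luciferase reporter activity was quantified by luminescence after 16 h at 37 C and 5% CO2.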

[13] = qHTS assay to identify small molecule agonists of the AP-1 signaling pathway - cell viability counter screen (AID 1159525); note: nearly all actives have a fitted effect of over 55% in size
Outline: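 Same-well cytotoxicity counter screen of the Tox21 10K library in ME-180 cells. The readout is ATP-dependent luminescence after 5 h compound treatment. Data are normalised to DMSO and tetra n-octyl ammonium bromide controls.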

[14] = qHTS assay to identify small molecule agonists of the AP-1 signaling pathway (AID 1159526); note: % is set by controls: 0 for no effect and ±100 for the full control effect
[15] = target: Retinoic acid receptor RXR-alpha (Homo sapiens) (UniProt P19793); assay: qHTS assay to identify small molecule agonists of the RXR signaling pathway (AID 1159527); note: % is set by controls: 0 for no effect and ±100 for the full control effect; nearly all actives have a fitted effect of over 35% in size
Retinoic acid receptor RXR-alpha (Homo sapiens), sequence (P19793 whole entry, looked up): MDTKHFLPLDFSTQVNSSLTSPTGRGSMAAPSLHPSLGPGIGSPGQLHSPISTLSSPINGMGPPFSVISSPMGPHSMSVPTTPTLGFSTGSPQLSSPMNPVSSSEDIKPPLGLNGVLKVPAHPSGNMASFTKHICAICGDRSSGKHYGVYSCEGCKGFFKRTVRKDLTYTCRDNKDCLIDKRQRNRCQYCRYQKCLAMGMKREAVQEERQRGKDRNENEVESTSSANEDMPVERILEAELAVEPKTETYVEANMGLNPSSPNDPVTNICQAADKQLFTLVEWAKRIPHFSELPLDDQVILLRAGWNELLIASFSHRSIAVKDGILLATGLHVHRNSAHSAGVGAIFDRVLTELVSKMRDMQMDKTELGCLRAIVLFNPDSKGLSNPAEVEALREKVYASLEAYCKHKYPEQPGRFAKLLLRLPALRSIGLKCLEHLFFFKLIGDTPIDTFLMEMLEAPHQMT
Outline: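 Using 9-cis retinoic acid as the reference agonist, chemicals were tested in HEK 293T cells […] for 16 hr; substrate loading lasted 2 hr at room temperature.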

[16] = target: Vitamin D3 receptor (Homo sapiens) (UniProt P11473); assay: qHTS assay to identify small molecule agonists of the vitamin D receptor (VDR) signaling pathway (AID 743222); note: % is set by controls: 0 for no effect and ±100 for the full control effect
Vitamin D3 receptor (Homo sapiens), sequence (P11473 whole entry, looked up): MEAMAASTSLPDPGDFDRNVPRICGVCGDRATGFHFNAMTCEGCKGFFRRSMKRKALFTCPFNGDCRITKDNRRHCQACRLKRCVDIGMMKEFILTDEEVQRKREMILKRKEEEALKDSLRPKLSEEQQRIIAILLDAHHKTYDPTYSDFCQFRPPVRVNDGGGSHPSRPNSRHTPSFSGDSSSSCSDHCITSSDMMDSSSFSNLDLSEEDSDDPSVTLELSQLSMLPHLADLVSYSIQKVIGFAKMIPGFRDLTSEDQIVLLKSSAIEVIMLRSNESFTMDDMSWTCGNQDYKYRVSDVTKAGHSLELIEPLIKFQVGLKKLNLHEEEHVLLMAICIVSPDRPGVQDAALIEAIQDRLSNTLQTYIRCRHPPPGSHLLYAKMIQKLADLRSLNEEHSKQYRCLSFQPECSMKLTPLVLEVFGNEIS
Outline: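 Fluorescence from cleaved LiveBLAzer B/G FRET substrate served as readout. VDR-bla cells had been treated 16 h at 37C with test compounds in DMSO, following a 4 h settling period, and substrate was loaded for 2 h at RT.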

[17] = target: Bile acid receptor (Homo sapiens) (UniProt Q96RI1); assay: qHTS assay to identify small molecule antagonists of the farnesoid-X-receptor (FXR) signaling pathway (AID 743217; active = well fitted inhibition curve with a large enough effect in the signal ratio in the repeat runs, not every such curve was filed as active; the % refers to the signal ratio; note: % is set by controls: 0 for no effect and ±100 for the full control effect)
Bile acid receptor (Homo sapiens), sequence (Q96RI1 whole entry, looked up): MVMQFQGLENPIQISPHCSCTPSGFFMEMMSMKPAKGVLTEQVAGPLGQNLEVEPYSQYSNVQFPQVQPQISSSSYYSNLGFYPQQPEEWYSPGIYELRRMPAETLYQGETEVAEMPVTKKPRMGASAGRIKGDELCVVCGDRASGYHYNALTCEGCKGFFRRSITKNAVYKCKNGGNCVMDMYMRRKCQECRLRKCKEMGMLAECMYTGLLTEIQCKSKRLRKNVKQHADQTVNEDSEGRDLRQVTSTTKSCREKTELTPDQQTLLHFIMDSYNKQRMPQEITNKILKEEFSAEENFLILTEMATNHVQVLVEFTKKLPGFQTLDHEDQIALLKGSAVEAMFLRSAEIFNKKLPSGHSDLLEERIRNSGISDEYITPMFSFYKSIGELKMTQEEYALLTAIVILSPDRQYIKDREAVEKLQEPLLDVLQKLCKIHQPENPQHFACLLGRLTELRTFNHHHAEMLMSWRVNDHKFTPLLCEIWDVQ
Outline: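 Screen of the Tox21 10K library in quantitative HTS format using FXR-UAS-bla HEK 293T reporter cells. Agonist chenodeoxycholic acid, 50 uM final, added with compounds; 16 h incubation at 37 °C; beta-lactamase FRET fluorescence measured.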

[18] = qHTS assay to identify small molecule antagonists of the farnesoid-X-receptor (FXR) signaling pathway - cell viability counter screen (AID 743221; active = well fitted cell-killing curve with a large enough effect in the repeat runs, not every such curve was filed as active)
Outline: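 Here viability was scored by luminescence after CellTiter-Glo addition to wells already read for beta-lactamase. Prior treatment: compound plus CDCA (50 uM final), 16 h, 37 C, HEK 293T FXR-bla cells.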

[19] = target: Vitamin D3 receptor (Homo sapiens) (UniProt P11473); assay: qHTS assay to identify small molecule antagonists of the vitamin D receptor (VDR) signaling pathway (AID 743223; active = well fitted inhibition curve with a large enough effect in the signal ratio in the repeat runs, not every such curve was filed as active; the % refers to the signal ratio; note: % is set by controls: 0 for no effect and ±100 for the full control effect)
Outline: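 Inhibition of agonist-driven VDR signalling is scored in VDR-bla cells: 3 nM final 1alpha,25-dihydroxyvitamin D3 plus compound, 16 h at 37C, then beta-lactamase detection by FRET substrate fluorescence after 2 h.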

[20] = target: Bile acid receptor (Homo sapiens) (UniProt Q96RI1); assay: qHTS assay to identify small molecule agonists of the farnesoid-X-receptor (FXR) signaling pathway (AID 743220; active = well fitted activation curve with a large enough effect in the signal ratio in the repeat runs, not every such curve was filed as active; the % refers to the signal ratio; note: % is set by controls: 0 for no effect and ±100 for the full control effect)
Outline: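 FXR-UAS-bla HEK 293T cells carrying a UAS-driven beta-lactamase reporter were plated for 5 h at 37C/5% CO2, then exposed to DMSO-dissolved Tox21 10K compounds for 16 h at 37C. A LiveBLAzer B/G FRET substrate was loaded for 2 h at room temperature before fluorescence reading.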

CCN1C=CN(C)C1C (centres undefined)
inactive: outcome [1] | outcome [2] | outcome [3] | outcome [4] | outcome [5] | outcome [6] | outcome [7] | outcome [8] | outcome [9] | outcome [10] | outcome [11] | Potency [12] | outcome [13] | outcome [14] | Potency [15]

CCCCCCC1CCC(=O)O1 (centres undefined)
inactive: outcome [1] | outcome [2] | outcome [3] | outcome [4] | outcome [16] | outcome [6] | outcome [8] | outcome [9] | outcome [10] | outcome [11] | Potency [12] | outcome [13] | outcome [14] | Potency [15]

CO/N=C(\C(=O)N[C@@H]1C(=O)N2C(C(=O)O)=C(CSc3nc(=O)c(O)nn3C)CS[C@H]12)c1csc(N)n1
inactive: outcome [1] | outcome [2] | outcome [4] | outcome [17] | outcome [5] | outcome [18] | outcome [16] | outcome [19] | outcome [6] | outcome [7] | outcome [8] | outcome [9] | outcome [10] | outcome [11] | Potency [12] | outcome [13] | outcome [14] | Potency [15]

CC[C@H]1OC(=O)[C@H](C)[C@@H](O[C@H]2C[C@@](C)(OC)[C@@H](O)[C@H](C)O2)[C@H](C)[C@@H](O[C@@H]2O[C@H](C)C[C@H](N(C)C)[C@H]2O)[C@](C)(OC)C[C@@H](C)C(=O)[C@H](C)[C@@H](O)[C@]1(C)O
inactive: outcome [1] | outcome [2] | outcome [3] | outcome [4] | outcome [18] | outcome [6] | outcome [7] | outcome [8] | outcome [9] | outcome [10] | outcome [11] | Potency [12] | outcome [13] | outcome [14] | Potency [15]

C=CCCCCCCCCC(=O)OCC
inactive: outcome [1] | outcome [2] | outcome [3] | outcome [4] | outcome [5] | outcome [18] | outcome [16] | outcome [6] | outcome [7] | outcome [8] | outcome [9] | outcome [10] | outcome [11] | Potency [12] | outcome [13] | outcome [14] | Potency [15]

CC(C)(N)C#N
inactive: outcome [1] | outcome [2] | outcome [3] | outcome [4] | outcome [5] | outcome [18] | outcome [6] | outcome [7] | outcome [8] | outcome [9] | outcome [10] | outcome [11] | Potency [12] | outcome [13] | outcome [14] | Potency [15]

CO[Si](C)(OC)c1ccccc1
inactive: outcome [1] | outcome [2] | outcome [3] | outcome [5] | outcome [18] | outcome [16] | outcome [6] | outcome [7] | outcome [8] | outcome [9] | outcome [10] | outcome [11] | Potency [12] | outcome [13] | outcome [14] | Potency [15]

N[C@@H](CCC(=O)O)C(=O)O
inactive: outcome [1] | outcome [2] | outcome [3] | outcome [4] | outcome [18] | outcome [16] | outcome [19] | outcome [6] | outcome [7] | outcome [8] | outcome [9] | outcome [10] | outcome [11] | Potency [12] | outcome [13] | outcome [14] | Potency [15]

O=C(O)CCSCCC(=O)O
inactive: outcome [1] | outcome [2] | outcome [3] | outcome [4] | outcome [5] | outcome [18] | outcome [6] | outcome [7] | outcome [8] | outcome [9] | outcome [10] | outcome [11] | Potency [12] | outcome [13] | outcome [14] | Potency [15]

CC(C)CCCO
inactive: outcome [1] | outcome [2] | outcome [4] | outcome [17] | outcome [5] | outcome [20] | outcome [18] | outcome [16] | outcome [19] | outcome [6] | outcome [7] | outcome [8] | outcome [9] | outcome [10] | outcome [11] | Potency [12] | outcome [13] | outcome [14] | Potency [15]

O=C(c1ccccc1O)c1ccccc1O
inactive: outcome [1] | outcome [2] | outcome [3] | outcome [17] | outcome [5] | outcome [20] | outcome [18] | outcome [16] | outcome [19] | outcome [6] | outcome [7] | outcome [8] | outcome [9] | outcome [10] | outcome [11] | Potency [12] | outcome [13] | outcome [14] | Potency [15]

CCN1CCOCC1
inactive: outcome [1] | outcome [2] | outcome [3] | outcome [17] | outcome [5] | outcome [20] | outcome [18] | outcome [16] | outcome [19] | outcome [6] | outcome [7] | outcome [8] | outcome [9] | outcome [10] | outcome [11] | Potency [12] | outcome [13] | outcome [14] | Potency [15]

CCOC(=O)COc1cc(-n2ncc(C(F)(F)F)c(C)c2=O)c(F)cc1Cl
inactive: outcome [1] | outcome [2] | outcome [3] | outcome [4] | outcome [5] | outcome [18] | outcome [16] | outcome [6] | outcome [7] | outcome [8] | outcome [9] | outcome [10] | outcome [11] | Potency [12] | outcome [13] | outcome [14] | Potency [15]

CCN(CC#N)c1cccc(C)c1
inactive: outcome [1] | outcome [2] | outcome [3] | outcome [4] | outcome [5] | outcome [16] | outcome [19] | outcome [6] | outcome [7] | outcome [8] | outcome [9] | outcome [10] | outcome [11] | Potency [12] | outcome [13] | outcome [14] | Potency [15]

N[C@H](C(=O)O)[C@@H](O)c1ccc(O)c(O)c1
inactive: outcome [1] | outcome [2] | outcome [3] | outcome [17] | outcome [20] | outcome [18] | outcome [16] | outcome [19] | outcome [6] | outcome [7] | outcome [8] | outcome [9] | outcome [10] | outcome [11] | Potency [12] | outcome [13] | outcome [14] | Potency [15]

NC(N)=NCCN1CCCCCCC1
inactive: activity change, negative = cytotoxicity [1] 8.58% [at 0.55 µM] | activation [2] 3.33% [at 0.55 µM] | viability change, negative = cytotoxic [3] 2.8% [at 0.575 µM] | ratio activity, negative = inhibition [4] 5.69% [at 0.575 µM] | viability change, negative = cytotoxic [5] 2.57% [at 0.55 µM] | activity change, negative = cytotoxicity [18] -1.17% [at 0.55 µM] | activity change, negative = cytotoxicity [6] -13.4% [at 0.55 µM] | viability change, negative = cytotoxic [7] -3.67% [at 0.628 µM] | activity, negative = cytotoxic [8] -1.12% [at 0.628 µM] | activation [9] 2.69% [at 0.628 µM] | activity change, negative = cytotoxicity [10] -3.02% [at 0.628 µM] | activity, negative = cytotoxicity [11] 6.85% [at 0.349 µM] | activity change, negative = inhibition [12] 36.3% [at 0.35 µM] | viability change, negative = cytotoxic [13] 8.04% [at 0.29 µM] | activation [14] -7.76% [at 0.29 µM] | activation [15] 1.89% [at 0.29 µM]
